About 83,000 compounds went through this panel and 20% of them were active in at least one assay; those are over-represented in the sample as a whole.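 A percent growth of 40 corresponds to 60% growth inhibition; 0 means no net growth; -100 means all cells died. Active threshold: below 10.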 Active and inactive are the calls of the source.
Key:
Assay in all cases: NCI-60 one-dose screen, 48 h (100 = growth as untreated, 0 = no growth, -100 = all killed)
Details in all cases: 10 µM unless noted
[1] = tested on: SK-MEL-2 melanoma
[2] = tested on: EKVX NSCLC
[3] = tested on: SN12C renal
[4] = tested on: UO-31 renal
[5] = tested on: TK-10 renal
[6] = tested on: ACHN renal
[7] = tested on: CAKI-1 renal
[8] = tested on: CCRF-CEM leukemia
[9] = tested on: MOLT-4 leukemia
[10] = tested on: SR leukemia
[11] = tested on: RPMI-8226 leukemia
[12] = tested on: OVCAR-8 ovarian
[13] = tested on: OVCAR-5 ovarian
[14] = tested on: OVCAR-4 ovarian
[15] = tested on: SK-OV-3 ovarian
[16] = tested on: IGROV1 ovarian
[17] = tested on: OVCAR-3 ovarian
[18] = tested on: HS 578T breast
[19] = tested on: NCI/ADR-RES ovarian

Measured: growth

CC1=C(C(=O)/C=C/c2c[nH]c3ccccc23)C(c2ccccc2)NC(=S)N1 (stereo not given)
inactive: [1] 99.2% | [2] 85.1% | [3] 91.6% | [4] 63.9% | [5] 135% | [6] 93.5% | [7] 77.8% | [8] 103% | [9] 101% | [10] 88.8% | [11] 101% | [12] 101% | [13] 96.7% | [14] 101% | [15] 95.4% | [16] 76.8% | [17] 98.5% | [18] 95.9% | [19] 97.1%

CCCCCCCCO/N=C\c1c2c(O)c3c(O)c(C)c4c(c3c1O)C(=O)C(C)(O/C=C\C(OC)C(C)C(OC(C)=O)C(C)C(O)C(C)C(O)C(C)/C=C\C=C(\C)C(=O)N2)O4 (stereo not given)
inactive: [2] 22.5% | [3] 21.8% | [4] 17.7% | [5] 30% | [6] 25% | [7] 13.1% | [8] 19.8% | [9] 12.9% | [12] 24% | [13] 48.8% | [14] 29.4% | [15] 30.5% | [16] 23.4% | [17] 22.2% | [19] 32.1%
active: [1] -31.4% | [10] 6.26% | [11] 9.95% | [18] -2.52%

CC(=O)Nc1cccc(-c2ccc3c(c2)NC(=O)/C3=C\c2ccc[nH]2)c1
inactive: [1] 54.7% | [2] 35% | [3] 56.6% | [4] 25.9% | [5] 43.2% | [6] 33.8% | [7] 33% | [8] 27% | [9] 29.4% | [11] 15.8% | [12] 56.4% | [13] 38.4% | [14] 53.1% | [15] 48.8% | [16] 43.4% | [17] 69.6% | [18] 64.6% | [19] 49.6%
active: [10] 9.65%

CCN(Cc1ccccc1)c1ccc(C=O)cc1
inactive: [1] 98.3% | [2] 106% | [3] 96.7% | [4] 74.6% | [5] 64.2% | [6] 91.9% | [7] 88% | [8] 45.5% | [9] 97.2% | [10] 90.3% | [11] 90.4% | [12] 97.8% | [13] 93.1% | [14] 85.8% | [15] 103% | [16] 96.1% | [17] 97.9% | [18] 120% | [19] 101%

CCc1ccc(CNc2ccc(N3CCOCC3)c(C(=O)O)c2)cc1
inactive: [1] 82.7% | [2] 98.3% | [3] 108% | [4] 89.5% | [5] 94% | [6] 103% | [7] 97.2% | [8] 102% | [9] 99.2% | [10] 104% | [11] 109% | [12] 102% | [13] 99.9% | [14] 110% | [15] 103% | [16] 102% | [17] 104% | [18] 125% | [19] 98.6%

Cc1ccccc1NS(=O)(=O)c1cccc(C(=O)Nc2ccc(Br)cc2)c1
inactive: [1] 42.9% [25 µM] | [2] 16.6% [25 µM] | [3] 42.9% [25 µM] | [4] 22.8% [25 µM] | [5] 55.9% [25 µM] | [6] 47% [25 µM] | [7] 26.2% [25 µM] | [8] 42.4% [25 µM] | [9] 26.9% [25 µM] | [10] 45.2% [25 µM] | [11] 33.6% [25 µM] | [12] 40.5% [25 µM] | [13] 76.7% [25 µM] | [14] 36.5% [25 µM] | [15] 46.3% [25 µM] | [16] 40.5% [25 µM] | [17] 47.3% [25 µM] | [18] 59.1% [25 µM] | [19] 19.1% [25 µM]

Cn1cc(CC2CC(=O)N(c3ccccc3)C2=O)sc1=NC(=O)c1ccccc1 (stereo not given)
inactive: [1] 106% | [2] 95.1% | [3] 103% | [4] 83.5% | [5] 102% | [6] 101% | [7] 94.7% | [8] 108% | [9] 106% | [10] 96% | [11] 105% | [12] 104% | [13] 95.2% | [14] 103% | [15] 97.1% | [16] 93.1% | [17] 99.2% | [18] 89.8% | [19] 97.5%

COc1cc2nc(-c3ccc(C(F)(F)F)cc3)cc(OCCN3CCCCC3)c2cc1OC
inactive: [1] 105% | [2] 62.4% | [3] 63.6% | [4] 54.3% | [5] 93.9% | [6] 81.4% | [7] 45.2% | [8] 78.8% | [9] 65.3% | [10] 19.2% | [11] 42.3% | [12] 78.2% | [13] 58.4% | [14] 81.8% | [15] 83.7% | [16] 46.5% | [17] 89.7% | [18] 74.7% | [19] 63.1%

COc1cccc(-c2nc3occn3c2-c2ccnc(NCCNS(=O)(=O)c3ccc(C(F)(F)F)cc3)n2)c1
inactive: [1] 98.2% | [2] 84.3% | [3] 88.6% | [4] 66.1% | [5] 116% | [6] 80.9% | [7] 64.3% | [8] 92.1% | [9] 75.3% | [10] 96.6% | [11] 69.2% | [12] 90.8% | [13] 116% | [14] 83.7% | [15] 103% | [16] 80.6% | [17] 96.7% | [19] 99.4%
active: [18] -23.5%

ClC1=C(Br)C(Br)(Br)C(=C(Br)Br)C1(Br)Br
inactive: [1] 110% | [2] 111% | [3] 95.5% | [4] 71.7% | [5] 80.4% | [6] 78.6% | [7] 61.3% | [8] 25.1% | [9] 74.5% | [10] 44% | [11] 73.1% | [12] 85.1% | [13] 110% | [14] 99.1% | [15] 118% | [16] 102% | [17] 75% | [18] 103% | [19] 110%

COc1ccc(C(=O)CSc2nc(-c3cc(OC)ccc3OC)cc(-c3ccc(Cl)cc3)c2C#N)cc1
inactive: [1] 70.8% | [2] 79.7% | [3] 42.6% | [4] 45.9% | [5] 61.9% | [6] 31% | [7] 64.9% | [8] 98.2% | [9] 94.3% | [10] 65.3% | [11] 78.5% | [12] 61.2% | [13] 81.2% | [14] 24.8% | [15] 33.3% | [16] 62.4% | [17] 98.1% | [18] 57.8% | [19] 77.5%

NC(=NCc1ccccc1)C(N=Nc1ccccc1)C(=O)NCc1ccccc1 (stereo not given)
inactive: [1] 107% | [2] 82.5% | [3] 58.6% | [4] 68.3% | [5] 69.6% | [6] 92.1% | [7] 54% | [8] 76% | [9] 61% | [10] 19.1% | [11] 90.9% | [12] 31.1% | [13] 100% | [14] 76.5% | [15] 95.6% | [16] 81.5% | [17] 88.8% | [18] 64% | [19] 50.2%

Cc1ccc(NC(=O)c2cc(-c3nc4ccccc4s3)c(=O)n(NS(=O)(=O)c3ccc(Cl)cc3)c2N)cc1
inactive: [1] 103% | [2] 92.1% | [3] 101% | [4] 83.9% | [5] 136% | [6] 108% | [7] 85.1% | [8] 104% | [9] 97.9% | [10] 95% | [11] 94.6% | [12] 103% | [13] 110% | [14] 103% | [15] 108% | [16] 99.7% | [17] 103% | [18] 104% | [19] 105%

NCCCCCCNc1cc(-c2cccc(OC(F)(F)F)c2)nc2ccc(N3CCCC3)cc12
active: [1] -63.6% | [3] -20.1% | [4] -91.5% | [5] -44.4% | [6] -16.6% | [7] -45.9% | [8] -32.2% | [9] -20.7% | [10] -24.7% | [11] -37.8% | [12] 2.63% | [14] -39.8% | [16] -55.6% | [17] -82.4% | [18] -54% | [19] 5.01%
inactive: [2] 65.4% | [13] 12.6% | [15] 93.6%

Cc1cc2nc3c4cc([N+](=O)[O-])ccc4n(CCN(C)C)c3nc2cc1C
active: [1] -56.5% | [2] -3.49% | [3] 1.16% | [4] -41.9% | [5] -5.99% | [6] -13% | [7] -15.7% | [8] 3.84% | [9] 1.36% | [10] -16.7% | [11] -36.4% | [12] 8.77% | [13] -8.87% | [14] 9.25% | [15] 8.97% | [16] -33.6% | [17] -8.29% | [19] -13.4%
inactive: [18] 20.7%

— PubChem BioAssay (NCI)
